The subject of assay [1] is Plasmodium falciparum Sir2 (PF13_0152, Sir2A). The experiment in a line: pfSir2 binders on small-molecule microarrays, primary screen, biochemical, small-molecule microarray, 635 nm fluorescence (AID 1098).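 Also: score merges spot fluorescence intensity with its signal-to-noise ratio.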 Particulars: small-molecule microarray binding, fluorescence 635 nm; higher = more signal.
Assay [2] in a line: small-molecule microarray binders of probe aDKK1, primary screen, biochemical, biotinylated probe, 635/667 nm fluorescence (AID 1099).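 Also: score merges 667nm spot fluorescence with signal to noise across triplicate slides.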 The note with it: higher = more signal.
A short description of assay [3]: small-molecule microarray binders of probe aCHRDL2, primary screen, biochemical, biotinylated probe, 635/667 nm fluorescence (AID 1100). Particulars: higher = more signal.
A short description of assay [4]: splicing luciferase reporter signal modulators, primary screen, spliceosome inhibition project, cell-based, HEK293, splice +/- reporter (AID 1101).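 Also: HEK293 cells carrying a splicing-competent luciferase reporter gene; test concentration not given here.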 The note with it: luminescence, 24 h, higher = more signal, called active from +8 up or from −8 down. For orientation: A reporter such as luciferase makes a cellular process visible.
Assay [5] addresses Fibroblast growth factor 10 (Homo sapiens) (UniProt O15520). The experiment in a line: FGF10 binders on small-molecule microarrays, primary screen, biochemical, small-molecule microarray, 635 nm fluorescence (AID 1102). Particulars: FGF10 binding, fluorescence 635 nm, higher = more signal.
Assay [6] relates to glycogen synthase kinase-3 (GSK3A per assay name; protocol says GSK3B). Nature of the assay: GSK3 binders on small-molecule microarrays, primary screen, biochemical, small-molecule microarray, 635 nm fluorescence, GSK3A (AID 1103). Also: the record names both GSK3A and GSK3B. Particulars: small-molecule microarray binding, fluorescence 635 nm; higher = more signal.
Assay [7] has as its target Epidermal growth factor receptor (Homo sapiens) (UniProt P00533). Nature of the assay: EGFR binders on small-molecule microarrays, primary screen, biochemical, small-molecule microarray, 635 nm fluorescence (AID 1104).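 Also: score merges 667 nm emission intensity with spot signal to noise over triplicate slides.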 The note with it: EGFR binding, higher = more signal.
The target in assay [8] is Follistatin-related protein 3 (Homo sapiens) (UniProt O95633). Nature of the assay: FSTL3 binders on small-molecule microarrays, primary screen, biochemical, small-molecule microarray, 635 nm fluorescence (AID 1105).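 Also: score merges emission near 667 nm and signal to noise per printed spot across three slides.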 Particulars: FSTL3 binding, higher = more signal.
The target in assay [9] is Dickkopf-related protein 1 (Homo sapiens) (UniProt O94907). Nature of the assay: DKK1 binders on small-molecule microarrays, primary screen, biochemical, small-molecule microarray, 635 nm fluorescence scan (AID 1106).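 Also: score merges emission near 667 nm with signal to noise over three replicate slides.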 The note with it: DKK1 binding, higher = more signal.
For assay [10], the system named is Inhibin beta A chain (activin A). Nature of the assay: INHBA (activin A) binders on microarrays, primary screen, biochemical, small-molecule microarray, 635 nm fluorescence scan (AID 1107).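 Also: mouse activin A protein probed at 4.33 µg/mL on printed slides; score merges bound-protein fluorescence near 667 nm with spot signal-to-noise.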 Particulars: small-molecule microarray binding, higher = more signal.
Assay [11] deals with Human papillomavirus type 1a protein E7 (residues 44-93). Nature of the assay: HPV1a E7 fragment binders on microarrays, primary screen, biochemical, small-molecule microarray, residues 44-93, 635 nm fluorescence (AID 1108).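 Also: E7 fragment applied at 1 µg/mL in TBST for 1 h at 4 C; score combines spot fluorescence with its signal to noise ratio.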 The note with it: small-molecule microarray binding, fluorescence 635 nm; higher = more signal.
Assay [12] is described as follows: modulators of HCV replicon luciferase signal, primary screen, HCV replication inhibitor project, Huh7 cells, luciferase reporter (AID 1109).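 Also: huh7 hepatoma cells harbouring a luciferase neomycin HCV replicon reporter; luciferase luminescence as measure of HCV replicon replication; test concentration not given here.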 The note with it: 48 h, higher = more signal. Background: A replicon is a self-replicating genome or part of one, used to study replication in cells.
Assay [13] has as its target Left-right determination factor 2 (Homo sapiens) (UniProt O00292). The experiment in a line: LEFTY2 binders on small-molecule microarrays, primary screen, biochemical, small-molecule microarray, 635 nm fluorescence scan (AID 1110). The note with it: LEFTY2 binding, higher = more signal.
Assay [14] concerns the target Calmodulin-1 (Homo sapiens) (UniProt P0DP23). Nature of the assay: CALM1 binders on microarrays, EGTA buffer, profiling panel, biochemical, small-molecule microarray, Cy5-labelled CALM1 (AID 1111).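 Also: labelled calmodulin applied in Tris saline Tween buffer holding calcium plus EGTA and DTT.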 The note with it: Cy5-CALM1 binding fluorescence, higher = more signal.
The target is the same in assay [15]. The experiment in a line: calcium-bound CALM1 binders on microarrays, profiling panel, artefact control for SMM control-protein annotation, biochemical, small-molecule microarray, Cy5-labelled CALM1, plus calcium (AID 1112).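 Also: score merges spot fluorescence with signal to noise from triplicate slides.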 Particulars: Cy5-CALM1 binding fluorescence, higher = more signal.
Assay [16] in a line: small-molecule microarray binders of probe aWnt5a, primary screen, biochemical, biotinylated probe, 635/667 nm fluorescence (AID 1113).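 Also: score merges 667 nm fluorescence intensity with signal-to-noise per printed feature.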 The note with it: higher = more signal.
Assay [17] can be described thus: small-molecule microarray binders of probe aShh, primary screen, biochemical, biotinylated probe, 635/667 nm fluorescence (AID 1114).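 Also: probe is biotin-labelled aShh protein from a stem cell growth factor screen; measures binding of labelled protein to compounds printed on the slide; score merges feature fluorescence at 667 nm with signal-to-noise.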 The note with it: higher = more signal.
The nature of assay [18]: small-molecule microarray binders of probe aNog, primary screen, biochemical, biotinylated probe, 635/667 nm fluorescence (AID 1115).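 Also: probe is biotinylated aNog protein used at 0.15 µg/mL for 1 h at 4 C; z-score combines 667 nm fluorescence of each spot with its signal to noise.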 The note with it: higher = more signal.
Assay [19] deals with Torsin-1A-interacting protein 1 (Homo sapiens) (UniProt Q5JTV8). The experiment in a line: LAP1 binders from COS7 cell lysate, primary screen, small-molecule microarray, 635/667 nm fluorescence (AID 1116). Particulars: COS7-hLAP1 lysate binding, 635 nm fluorescence, higher = more signal.
Assay [20] concerns the target Alpha-bungarotoxin (Bungarus multicinctus) (UniProt P60615). The experiment in a line: alpha-bungarotoxin binders on microarray, profiling panel, artefact control for SMM control protein annotation, biochemical, small-molecule microarray, Alexa647 label, 635/667 nm fluorescence (AID 1117). The note with it: alpha-BTX-A647 binding fluorescence, higher = more signal.

Consider 5 compounds from PubChem BioAssay.

The source made the active and inactive calls.

Alpha-bungarotoxin (Bungarus multicinctus), sequence (P60615 whole entry, looked up): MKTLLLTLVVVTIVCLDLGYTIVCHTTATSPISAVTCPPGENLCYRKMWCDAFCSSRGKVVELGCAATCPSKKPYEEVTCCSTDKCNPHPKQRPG
Follistatin-related protein 3 (Homo sapiens), sequence (O95633 whole entry, looked up): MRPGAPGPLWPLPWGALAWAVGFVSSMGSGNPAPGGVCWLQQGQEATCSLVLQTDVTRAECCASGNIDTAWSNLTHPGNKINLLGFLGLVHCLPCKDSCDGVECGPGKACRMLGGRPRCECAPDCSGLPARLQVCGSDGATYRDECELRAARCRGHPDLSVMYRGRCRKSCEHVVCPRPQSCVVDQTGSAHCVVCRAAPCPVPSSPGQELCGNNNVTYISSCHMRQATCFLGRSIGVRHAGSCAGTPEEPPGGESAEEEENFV
Left-right determination factor 2 (Homo sapiens), sequence (O00292 whole entry, looked up): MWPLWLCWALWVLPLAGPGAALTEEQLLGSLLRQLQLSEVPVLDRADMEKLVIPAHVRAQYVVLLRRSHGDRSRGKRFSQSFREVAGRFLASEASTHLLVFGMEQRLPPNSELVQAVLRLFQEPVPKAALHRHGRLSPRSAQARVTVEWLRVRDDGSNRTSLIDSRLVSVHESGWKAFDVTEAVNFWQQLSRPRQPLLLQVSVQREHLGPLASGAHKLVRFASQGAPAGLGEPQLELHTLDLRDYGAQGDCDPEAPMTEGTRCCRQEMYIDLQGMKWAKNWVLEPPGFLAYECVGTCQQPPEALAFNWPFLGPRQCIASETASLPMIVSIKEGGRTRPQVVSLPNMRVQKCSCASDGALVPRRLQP
Fibroblast growth factor 10 (Homo sapiens), sequence (O15520 whole entry, looked up): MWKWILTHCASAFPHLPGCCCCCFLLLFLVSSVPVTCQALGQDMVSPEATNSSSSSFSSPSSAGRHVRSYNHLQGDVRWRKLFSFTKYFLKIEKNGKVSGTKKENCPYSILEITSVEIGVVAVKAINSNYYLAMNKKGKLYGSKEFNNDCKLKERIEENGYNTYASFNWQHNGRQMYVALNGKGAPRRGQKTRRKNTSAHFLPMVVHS
Torsin-1A-interacting protein 1 (Homo sapiens), sequence (Q5JTV8 whole entry, looked up): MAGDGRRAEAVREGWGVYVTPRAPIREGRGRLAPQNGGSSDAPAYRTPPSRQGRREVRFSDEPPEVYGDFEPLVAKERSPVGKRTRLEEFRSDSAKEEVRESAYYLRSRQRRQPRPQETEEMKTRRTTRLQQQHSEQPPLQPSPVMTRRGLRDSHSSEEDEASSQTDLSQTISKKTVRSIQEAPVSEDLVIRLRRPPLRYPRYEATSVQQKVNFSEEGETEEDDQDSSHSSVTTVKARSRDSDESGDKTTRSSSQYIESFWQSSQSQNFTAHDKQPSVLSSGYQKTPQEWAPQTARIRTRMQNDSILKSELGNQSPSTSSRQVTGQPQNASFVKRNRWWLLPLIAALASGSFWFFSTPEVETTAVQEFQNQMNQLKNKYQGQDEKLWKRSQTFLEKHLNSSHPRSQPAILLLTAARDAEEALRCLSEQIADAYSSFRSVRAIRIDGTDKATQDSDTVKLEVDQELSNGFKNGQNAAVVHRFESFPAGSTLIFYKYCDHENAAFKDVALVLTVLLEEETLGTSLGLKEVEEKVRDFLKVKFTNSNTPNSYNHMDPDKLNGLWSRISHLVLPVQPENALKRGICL
Dickkopf-related protein 1 (Homo sapiens), sequence (O94907 whole entry, looked up): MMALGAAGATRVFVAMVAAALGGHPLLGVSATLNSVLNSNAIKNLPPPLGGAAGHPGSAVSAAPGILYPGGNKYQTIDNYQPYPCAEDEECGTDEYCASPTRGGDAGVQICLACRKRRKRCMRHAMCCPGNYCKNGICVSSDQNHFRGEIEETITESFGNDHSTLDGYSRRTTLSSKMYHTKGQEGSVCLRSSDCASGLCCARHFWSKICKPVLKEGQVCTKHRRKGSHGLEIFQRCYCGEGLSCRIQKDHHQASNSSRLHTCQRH
Epidermal growth factor receptor (Homo sapiens), sequence (P00533 whole entry, looked up): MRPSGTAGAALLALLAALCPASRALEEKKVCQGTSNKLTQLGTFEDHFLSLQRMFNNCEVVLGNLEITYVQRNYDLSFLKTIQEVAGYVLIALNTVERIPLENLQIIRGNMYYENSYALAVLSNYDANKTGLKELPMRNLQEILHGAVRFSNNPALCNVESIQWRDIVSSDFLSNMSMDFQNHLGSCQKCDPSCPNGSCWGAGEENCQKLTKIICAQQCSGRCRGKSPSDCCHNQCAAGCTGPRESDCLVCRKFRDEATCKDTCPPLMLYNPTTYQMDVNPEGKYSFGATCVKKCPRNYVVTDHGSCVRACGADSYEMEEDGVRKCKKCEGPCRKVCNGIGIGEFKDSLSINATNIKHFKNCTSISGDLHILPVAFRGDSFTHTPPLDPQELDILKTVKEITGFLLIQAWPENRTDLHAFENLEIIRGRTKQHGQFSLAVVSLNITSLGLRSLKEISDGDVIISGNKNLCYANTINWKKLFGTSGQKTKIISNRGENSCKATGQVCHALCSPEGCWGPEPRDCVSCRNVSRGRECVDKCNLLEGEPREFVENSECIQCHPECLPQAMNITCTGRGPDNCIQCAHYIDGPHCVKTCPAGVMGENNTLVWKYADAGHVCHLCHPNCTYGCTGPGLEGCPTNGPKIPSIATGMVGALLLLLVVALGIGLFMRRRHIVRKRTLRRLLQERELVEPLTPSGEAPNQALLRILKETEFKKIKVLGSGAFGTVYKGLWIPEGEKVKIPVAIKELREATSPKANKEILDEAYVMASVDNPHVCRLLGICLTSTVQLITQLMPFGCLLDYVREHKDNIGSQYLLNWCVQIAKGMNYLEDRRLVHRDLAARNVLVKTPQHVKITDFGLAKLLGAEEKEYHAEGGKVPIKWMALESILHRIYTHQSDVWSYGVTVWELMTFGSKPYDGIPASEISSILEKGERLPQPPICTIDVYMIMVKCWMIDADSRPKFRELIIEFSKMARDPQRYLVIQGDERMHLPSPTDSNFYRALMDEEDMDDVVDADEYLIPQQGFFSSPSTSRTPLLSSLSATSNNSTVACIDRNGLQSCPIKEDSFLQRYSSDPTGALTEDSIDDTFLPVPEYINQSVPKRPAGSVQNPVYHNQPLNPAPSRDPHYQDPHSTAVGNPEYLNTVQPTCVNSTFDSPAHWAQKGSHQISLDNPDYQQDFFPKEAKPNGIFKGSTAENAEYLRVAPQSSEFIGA

Take `COC(=O)CC=C[C@@H](C)[C@@H](C=NOC[C@@H](O)COCc1ccco1)NS(=O)(=O)c1ccc(C)cc1`: the composite z-score in assay [1] is 0.406; in assay [2] it was -0.87; in assay [3], -1.13; in assay [5], -0.168; in [6], -0.268; in assay [7], 0.497. The composite z-score in assay [8] was 0.914; in [9] it was 0.864; in assay [10], 1.65; in [11] it was -1.24; in assay [13] it was 1.04; in assay [14], -2.79. In addition, the composite z-score is -2.64 in assay [15]; -0.166 in assay [16]; -0.162 in assay [17]; -0.252 in assay [18]; -0.435 in assay [19]; -0.672 in assay [20]. The z-score in assay [4] was 0.46 (inactive); in [12] it was -0.42.
In the case of `CO[C@@H]1COC(=O)CC=C[C@H](C)[C@H](OC)COC(=O)[C@@H]2CCCN2C(=O)CC=C[C@H]1C`, the composite z-score in [1] is 0.811; in assay [2] it was -0.48; in assay [3] it was -1.38; in assay [5], 0.487; in [6], 0.562; in assay [7], 1.15. The composite z-score was 1.25 in assay [8]; 1.52 in assay [9]; 1.14 in [10]; -0.496 in [11]; 1.31 in [13]; -0.86 in assay [14]. Moreover, the composite z-score in assay [15] was -1.38; in assay [16], -0.113; in assay [17], 0.0328; in assay [18], -0.195; in [19], -0.041; in assay [20], -0.324. The z-score was -0.127 (inactive) in assay [4] and -0.733 in assay [12].
In the case of `CO[C@H]1COC(=O)CCC[C@H](C)[C@H](OC)COC(=O)CC=C[C@@H]1C`, the composite z-score in [1] was 1.49; in assay [2], -0.427; in assay [3] it was -0.931; in assay [5] it was -0.0317; in assay [6] it was 0.0951; in assay [7] it was 0.822. The composite z-score is 1.04 in assay [8]; 0.872 in assay [9]; 1.43 in assay [10]; -1.46 in [11]; 0.804 in [13]; -0.294 in assay [14]. For the same compound, the composite z-score in assay [15] is -1.2; in assay [16] it was -0.156; in [17] it was -0.138; in assay [18], -0.258; in assay [19] it was 0.307; in [20], -0.0936. For the same compound, the z-score in assay [4] is -1.39 (inactive); in [12], -1.34.
In the case of `O=C1C=C[C@@H](O)[C@@H]2[C@@H]3C(=O)N(Cc4ccc5c(c4)OCO5)C(=O)[C@@H]3CC[C@@H]12`, the composite z-score in [1] is 0.382; in [2], -0.0574; in assay [3], -0.528; in [5] it was 0.515; in [6], 0.719; in assay [7], 0.523. Further, the composite z-score in assay [8] is 0.579; in [9], 0.615; in assay [10], -0.513; in [11] it was 0.701; in assay [13], 0.57; in [14], -0.112. Besides, the composite z-score was -0.508 in [15]; -0.147 in assay [16]; -0.0626 in assay [17]; -0.238 in assay [18]; -0.127 in assay [19]; 0.123 in [20]. In addition, the z-score in [4] is -0.5 (inactive); in [12], -0.322.
`CC#CCOCCC=C1c2ccccc2[C@@H](OC)[C@@H]1C`: the composite z-score in assay [1] is 0.183; in [2], -0.168; in assay [3], -0.42; in assay [5] it was 0.593; in [6] it was -0.406; in assay [7] it was 0.0594. Further, the composite z-score in assay [8] is 0.449; in [9] it was 0.487; in assay [10], -2.36; in [11], -1.14; in assay [13], 0.0778; in assay [14], -1.06. The composite z-score in assay [15] was -1.18; in assay [16], -0.0977; in assay [17], -0.138; in assay [18], -0.209; in [19], 0.139; in [20] it was -0.0725. Further, the z-score in assay [4] was 0.478 (inactive); in assay [12], -0.692.
